Laboratory results from PubChem BioAssay AID1159580 (chemical genetic matrix, 2015).
Where “and” joins values, the source holds several entries; their conditions need not be identical. Identical values can stand only once. Among all 5,500 compounds or so, about 2,000 (36%) were called active. Not shown: some 18% with an inconclusive outcome. Cut-off read from the data, not from the text of the source: active = normalized growth mostly below about 0.91 (no sharp cut-off); inconclusive = no clear call, values can overlap the other calls; inactive = mostly above about 0.92. This is one part of the list.

Assay: chemical genetic growth profiling, strain panel (AID 1159580);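 note: tested at 20 µM; growth read once vehicle control cultures reached saturation at 30 °C; 1 = growth at the plate median or of vehicle wells; lower values mean less growth of the strain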
Settings: S. cerevisiae deletion strains, growth OD

Measured: normalized growth

Cc1ccc(O)cc1
inactive: locus YAL013W, strain DEP1, hits give low values 1.02 | locus YAL021C, strain ccr4, hits give low values 1.04 | locus YAL026C, strain drs2, hits give low values 1.03 | locus YAL030W, strain snc1, hits give low values 1.02 | locus YBL061C, strain skt5, hits give low values 1.02 | locus YBR009C, strain hhf1, hits give low values 1.03 | locus YBR021W, strain FUR4, hits give low values 1.07 | locus YBR023C, strain chs3, hits give low values 1.02 | locus YBR171W, strain sec66, hits give low values 1.02 | locus YBR229C, strain ROT2, hits give low values 1.02 | locus YBR231C, strain swc5, hits give low values 0.992 | locus YBR279W, strain paf1, hits give low values 1.02 | locus YCL011C, strain gbp2, hits give low values 1.02 | locus YCL016C, strain dcc1, hits give low values 1.01 | locus YCL029C, strain bik1, hits give low values 0.985 | locus YCL061C, strain MRC1, hits give low values 1.02 | locus YCL069W, strain vba3, hits give low values 1.02 | locus YCR088W, strain abp1, hits give low values 1.01 | locus YDL005C, strain med2, hits give low values 1.03 | locus YDL035C, strain GPR1, hits give low values 1.01 | locus YDL040C, strain nat1, hits give low values 1.01 | locus YDL074C, strain BRE1, hits give low values 1.03 | locus YDL101C, strain DUN1, hits give low values 1.03 | locus YDL134C, strain PPH21, hits give low values 1.05 | locus YDL185W, strain tfp1, hits give low values 0.99 | locus YDL192W, strain arf1, hits give low values 1.04 | locus YDR001C, strain nth1, hits give low values 1.02 | locus YDR069C, strain doa4, hits give low values 1.04 | locus YDR101C, strain arx1, hits give low values 0.98 | locus YDR137W, strain rgp1, hits give low values 1.04 | locus YDR159W, strain sac3, hits give low values 1 | locus YDR162C, strain NBP2, hits give low values 1.03 | locus YDR195W, strain ref2 1.01 | locus YDR297W, strain sur2, hits give low values 1.03 | locus YDR318W, strain mcm21, hits give low values 1.01 | locus YDR334W, strain swr1, hits give low values 1.02 | locus YDR335W, strain msn5, hits give low values 1.02 | locus YDR388W, hits give low values 1.02 | locus YDR392W, strain spt3, hits give low values 0.916 | locus YDR502C, strain sam2, hits give low values 0.979 | locus YEL003W, strain gim4, hits give low values 1.01 | locus YEL037C, strain rad23, hits give low values 1.01 | locus YEL061C, strain CIN8 (second series), hits give low values 1.01 | locus YEL061C, strain CIN8, hits give low values 1.02 | locus YER015W, strain faa2, hits give low values 1.01 | locus YER016W, strain bim1, hits give low values 1.01 | locus YER110C, hits give low values 0.991 | locus YER111C, strain swi4, hits give low values 1.01 | locus YER155C, strain BEM2 (second series), hits give low values 1.03 | locus YER155C, strain BEM2, hits give low values 1.02 | locus YER167W, strain BCK2, hits give low values 1.03 | locus YFR010W, strain ubp6, hits give low values 1.02 | locus YGL078C, strain dbp3, hits give low values 0.989 | locus YGL086W, strain mad1, hits give low values 1.01 | locus YGL167C, strain pmr1, hits give low values 1.01 | locus YGL173C, strain kem1, hits give low values 1.04 | locus YGL227W, strain vid30, hits give low values 1.02 | locus YGL240W, strain doc1, hits give low values 1.02 | locus YGL248W, strain PDE1, hits give low values 1.07 | locus YGL253W, strain hxk2, hits give low values 1.03 | locus YGR135W, strain pre9, hits give low values 1.01 | locus YGR229C, strain SMI1, hits give low values 1.04 | locus YGR252W, strain gcn5, hits give low values 0.966 | locus YHR013C, strain ard1, hits give low values 1.02 | locus YHR027C, strain rpn1, hits give low values 1.02 | locus YHR030C, strain SLT2, hits give low values 1.03 and 1 | locus YHR079C, strain IRE1 (second series), hits give low values 1.01 | locus YHR079C, strain IRE1, hits give low values 1 | locus YHR094C, strain hxt1, hits give low values 0.99 | locus YHR129C, strain ARP1, hits give low values 1.03 | locus YHR142W, strain chs7, hits give low values 1.03 | locus YHR200W, strain rpn10, hits give low values 1.01 | locus YIL066C, strain RNR3, hits give low values 1.06 | locus YIL073C, strain SPO22, hits give low values 1.03 | locus YIL125W, strain kgd1, hits give low values 0.994 | locus YIR030C, strain dcg1, hits give low values 1.01 | locus YJL092W, strain hpr5, hits give low values 1.02 | locus YJL095W, strain BCK1 (second series), hits give low values 1.01 | locus YJL095W, strain BCK1, hits give low values 1.07 and 1.02 | locus YJL115W, strain asf1, hits give low values 1.01 | locus YJL129C, strain trk1, hits give low values 1.01 | locus YJL134W, strain LCB3, hits give low values 1.02 | locus YJL154C, strain vps35, hits give low values 1.03 | locus YJL164C, strain tpk1, hits give low values 1.02 | locus YJL166W, strain qcr8, hits give low values 1.02 | locus YJL168C, strain set2, hits give low values 0.994 | locus YJL187C, strain SWE1 (second series), hits give low values 1.04 | locus YJR043C, strain POL32, hits give low values 1.01 | locus YJR066W, strain TOR1, hits give low values 0.987 | locus YKL009W, strain mrt4, hits give low values 1.01 | locus YKL068W, hits give low values 1 | locus YKL085W, strain MDH1 (second series), hits give low values 1 | locus YKL085W, strain MDH1, hits give low values 1 | locus YKL160W, strain elf1, hits give low values 1.01 | locus YKR001C, strain vps1, hits give low values 0.998 | locus YKR026C, strain gcn3, hits give low values 1.02 | locus YKR091W, strain srl3, hits give low values 1.02 | locus YLL001W, strain dnm1, hits give low values 0.984 | locus YLL026W, hits give low values 1.01 | locus YLL041C, strain sdh2, hits give low values 1.02 | locus YLR027C, strain aat2, hits give low values 1.03 | locus YLR039C, strain RIC1, hits give low values 1.05 | locus YLR058C, strain SHM2, hits give low values 1.04 | locus YLR102C, strain apc9, hits give low values 0.993 | locus YLR113W, strain HOG1, hits give low values 1.01 | locus YLR221C, strain rsa3, hits give low values 1.03 | locus YLR258W, strain gsy2, hits give low values 1.01 | locus YLR262C, strain YPT6 (second series), hits give low values 1.04 | locus YLR262C, strain YPT6, hits give low values 1.07 | locus YLR268W, strain sec22, hits give low values 0.998 | locus YLR320W, strain mms22, hits give low values 1.02 | locus YLR330W, strain CHS5, hits give low values 1.03 | locus YLR342W, strain FKS1 (second series), hits give low values 1.08 | locus YLR342W, strain FKS1, hits give low values 1.02 | locus YLR357W, strain rsc2, hits give low values 1.01 | locus YLR370C, strain arc18, hits give low values 1.01 | locus YLR371W, strain rom2, hits give low values 1.02 | locus YLR384C, strain iki3, hits give low values 1.02 | locus YLR418C, strain cdc73, hits give low values 1.04 | locus YML016C, strain PPZ1, hits give low values 1.04 | locus YML032C, strain rad52, hits give low values 1 | locus YML120C, strain ndi1, hits give low values 1.01 | locus YML124C, strain tub3, hits give low values 0.999 | locus YMR058W, strain fet3, hits give low values 1.03 | locus YMR078C, strain ctf18, hits give low values 1 | locus YMR125W, strain sto1, hits give low values 1.03 | locus YMR129W, hits give low values 1.01 | locus YMR205C, strain PFK2, hits give low values 1.03 | locus YMR223W, strain ubp8, hits give low values 1.02 | locus YMR231W, strain pep5, hits give low values 1.02 | locus YMR263W, strain SAP30, hits give low values 1.02 | locus YMR307W, strain GAS1, hits give low values 1.13 | locus YNL067W, strain RPL9B, hits give low values 1.02 | locus YNL071W, strain lat1, hits give low values 1.02 | locus YNL128W, strain TEP1, hits give low values 1.02 | locus YNL183C, strain NPR1, hits give low values 0.951 | locus YNL209W, strain ssb2, hits give low values 1.01 | locus YNL233W, strain BNI4, hits give low values 1.05 | locus YNL248C, strain rpa49, hits give low values 1.03 | locus YNL250W, strain rad50, hits give low values 0.996 | locus YNL271C, strain bni1, hits give low values 0.994 | locus YNL298W, strain CLA4, hits give low values 1 | locus YNL307C, strain MCK1, hits give low values 1.01 | locus YNL322C, strain KRE1 (second series), hits give low values 1.02 | locus YNR049C, strain mso1, hits give low values 1.02 | locus YNR052C, strain pop2, hits give low values 0.997 | locus YOL006C, strain TOP1, hits give low values 1.01 | locus YOL012C, strain htz1 1.54 | locus YOL147C, strain pex11, hits give low values 1.01 | locus YOR001W, strain rrp6, hits give low values 0.984 | locus YOR061W, strain CKA2, hits give low values 1.02 | locus YOR069W, strain VPS5, hits give low values 1.02 | locus YOR070C, strain gyp1, hits give low values 1.01 | locus YOR080W, strain dia2, hits give low values 1.01 | locus YOR083W, strain WHI5, hits give low values 1.01 | locus YOR106W, strain vam3, hits give low values 1.01 | locus YOR136W, strain idh2, hits give low values 0.99 | locus YOR144C, strain elg1, hits give low values 0.999 | locus YOR184W, strain ser1, hits give low values 1.02 | locus YOR231W, strain MKK1, hits give low values 0.993 | locus YOR265W, strain rbl2, hits give low values 1.03 | locus YOR270C, strain vph1, hits give low values 1.08 | locus YOR290C, strain snf2, hits give low values 1.02 | locus YOR316C, strain cot1, hits give low values 0.999 | locus YPL051W, strain arl3, hits give low values 1.01 | locus YPL055C, strain LGE1, hits give low values 1.05 | locus YPL078C, strain atp4, hits give low values 1.02 | locus YPL106C, strain sse1, hits give low values 1.01 | locus YPL240C, strain hsp82, hits give low values 1.01 | locus YPL241C, strain CIN2, hits give low values 1.01 | locus YPL256C, strain CLN2, hits give low values 1.03 | locus YPR119W, strain clb2, hits give low values 0.995 | locus YPR141C, strain kar3, hits give low values 1 | locus YPR163C, strain tif3, hits give low values 1 | locus YPR167C, strain met16, hits give low values 1.02 | strain wtn01, hits give low values 1.03
